# Measurements: the supplement of paper PMC3334620
# The full ranking holds about 33,000 sequences; the median of “E-score (-0.5 to 0.5)” is about -0.035, and the highest 2% start at about 0.35. The full list was thinned out, with the highest values kept by preference.
# Target: T1, Pdr3 (UniProt P33200)
# T1 sequence: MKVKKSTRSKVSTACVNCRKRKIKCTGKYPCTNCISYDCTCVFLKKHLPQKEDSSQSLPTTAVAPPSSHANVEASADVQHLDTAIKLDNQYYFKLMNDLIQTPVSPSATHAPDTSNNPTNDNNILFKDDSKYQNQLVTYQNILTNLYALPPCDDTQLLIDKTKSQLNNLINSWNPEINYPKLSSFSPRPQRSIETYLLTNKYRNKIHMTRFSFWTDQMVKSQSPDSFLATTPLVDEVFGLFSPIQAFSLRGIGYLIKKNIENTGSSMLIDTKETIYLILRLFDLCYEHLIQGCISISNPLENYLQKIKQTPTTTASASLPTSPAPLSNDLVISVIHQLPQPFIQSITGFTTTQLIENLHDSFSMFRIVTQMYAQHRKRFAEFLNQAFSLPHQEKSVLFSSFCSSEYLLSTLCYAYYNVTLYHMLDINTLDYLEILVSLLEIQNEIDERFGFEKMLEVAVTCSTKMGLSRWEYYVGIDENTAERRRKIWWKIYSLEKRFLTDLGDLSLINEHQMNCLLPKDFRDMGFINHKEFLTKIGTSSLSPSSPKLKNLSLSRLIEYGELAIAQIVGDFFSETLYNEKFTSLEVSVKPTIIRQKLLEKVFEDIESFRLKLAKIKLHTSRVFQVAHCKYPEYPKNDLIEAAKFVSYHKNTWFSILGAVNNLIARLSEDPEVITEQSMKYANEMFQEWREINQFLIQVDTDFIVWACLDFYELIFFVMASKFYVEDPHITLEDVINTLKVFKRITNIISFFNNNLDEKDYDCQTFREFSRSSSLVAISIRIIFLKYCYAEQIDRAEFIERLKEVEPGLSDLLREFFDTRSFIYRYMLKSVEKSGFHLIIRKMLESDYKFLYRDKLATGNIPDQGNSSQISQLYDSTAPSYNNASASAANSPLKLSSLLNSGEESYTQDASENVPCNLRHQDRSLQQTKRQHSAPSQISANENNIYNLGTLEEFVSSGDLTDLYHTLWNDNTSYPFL
# Assay: PBM E-score (8-mer binding enrichment) (E-score (-0.5 to 0.5)); higher = stronger / more preferred TF binding
# Conditions: protein concentration: 200 nM; construct: GST-full length
# Protocol: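 Universal 'all 10-mer' protein binding microarrays (Agilent AMADID 015681) probed with GST-tagged S. cerevisiae TFs (full-length or DBD) made by in vitro transcription/translation (PURExpress), about 100-200 nM. Bound TF was detected with fluorescent anti-GST. Each ungapped 8-mer (which stands for itself and its reverse complement) is scored by the PBM enrichment score (E-score), a modified Wilcoxon-Mann-Whitney statistic from -0.5 to +0.5, computed with the Universal PBM Analysis Suite. Scale: above 0.35 generally sequence-specific binding.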
row,Sequence,PBM E-score
1,ATCTAAAC,-0.113
2,ACGATCAG,-0.108
3,TCAACACA,-0.0355
4,CCGGACGG,0.396
5,GCCGGACC,0.303
6,AATGAAAC,0.059
7,GGGAGATA,0.0536
8,ACCAAGGT,-0.0204
9,GGCGGGAA,0.198
10,CTCAACTA,-0.0622
11,CCGGATAA,0.396
12,CCGGATAG,0.347
13,ACCGGAAC,0.474
14,AATCCGGC,0.302
15,CCAAGCCA,-0.245
16,AGGGAACA,-0.0421
17,CCGCCCCG,0.435
18,TCGGCCGA,0.377
19,CGATCCCG,0.361
20,CCCCCGGA,0.311
21,ACCGGGGC,0.224
22,AGCGGAGA,0.232
23,CGCGCGCC,0.241
24,GGAGGAAA,0.0123
25,CTCGCTGC,0.00281

row,Sequence,PBM E-score
1,CATCCGAA,0.282
2,AAATTCCG,0.418
3,CACTCGCG,0.0224
4,CACCCGGC,0.234
5,CGGGAATC,0.334
6,CCGGCGGA,0.449
7,AATTCCCA,-0.171
8,AAATCCGC,0.196
9,ATGGAAGC,0.179
10,CCCCCTAG,-0.342
11,ACAGTTCC,0.387
12,AACCCCGG,0.312
13,CGATAGGC,-0.216
14,CGCTTCCA,-0.00125
15,GACCCGAC,0.21
16,AGAATGCG,0.0628
17,AAGACCAA,-0.0835
18,ATCCGGGC,0.386
19,CACCCAAG,-0.071
20,CCGATCTA,0.0827
21,AGGGTTAT,-0.0536
22,GCCCGGGC,0.427
23,GCGCGGCA,0.237
24,AGTGTTCG,-0.0373
25,ATTCGGAC,0.275

row,Sequence,PBM E-score
1,ATCCGGGA,0.313
2,AGGAACCC,0.00054
3,TCGGACCA,0.292
4,AAGTGAGG,-0.173
5,GCAAGATA,-0.00203
6,TGTGATAA,-0.121
7,CGCGAGCG,0.106
8,ATCCGTTC,0.322
9,ATCCGGTG,0.35
10,CCCTGAAA,-0.0909
11,CTAGGAAC,-0.0409
12,CTTCCGCA,0.307
13,AGAAAGTG,-0.177
14,ACTGTAGC,-0.197
15,AACGCATC,-0.139
16,ATGGCACG,0.117
17,AACGGATC,0.367
18,CCGGCCGC,0.317
19,CAGCCGGA,0.398
20,AACCGGGG,0.199
21,CCCCGGAA,0.421
22,CAGTGAGG,-0.309
23,CAGTCTGC,-0.173
24,ACCTCCTA,-0.192
25,ACGCTTCG,0.00401

row,Sequence,PBM E-score
1,AATCGGTA,-0.0123
2,AACCGCGT,0.141
3,GGCCAAGA,-0.176
4,GGGTTTGA,-0.0398
5,ACGGAACA,0.477
6,AGAGGAAC,-0.066
7,ACCCGCCG,0.388
8,ACCGGTTG,0.208
9,ACACCGGT,0.14
10,ATGCTCTA,-0.211
11,GCGGAGCA,0.304
12,ACGGAGTA,0.297
13,CAAGGAAA,0.00732
14,ATTTTCCC,0.151
15,GATACGGC,0.014
16,ATTCCGTA,0.417
17,CATGGAAC,-0.0483
18,CCCAAACA,-0.0368
19,ATCTGGTC,-0.051
20,AACAGCTT,0.048
21,AACGCGGT,0.1
22,CGGAGCAC,0.297
23,GCCGTGAC,0.133
24,CCTAGATC,-0.201
25,CCGGTGTA,0.153

row,Sequence,PBM E-score
1,ACAACGGA,0.375
2,CGGAAAAA,0.403
3,TTGGAAAA,-0.141
4,TCACGAAA,0.0507
5,CGTCGGAC,0.252
6,TGCATAAA,-0.00866
7,AACGGTCA,0.146
8,ACCGGCAA,0.185
9,TACCGGTA,0.103
10,GAATCAGC,-0.124
11,GTGCGGAA,0.366
12,TATCCGAA,0.307
13,AGATCTCC,0.0532
14,GTTCCGTA,0.471
15,CAGGCCAC,0.00119
16,AGCTCGGA,0.316
17,CAACCGGG,0.129
18,ATGTCCGA,0.207
19,CGGAAACA,0.451
20,GTGCCGTA,0.0678
21,GCACGGCC,0.21
22,AACTTCCT,-0.108
23,ATCCCACC,0.266
24,CCATCCCG,0.31
25,CGTAACAC,-0.0629

row,Sequence,PBM E-score
1,ATCCGGCA,0.255
2,AGCCAGCT,-0.164
3,GGCTCGGA,0.338
4,ATTGGCGA,-0.2
5,GGGAATAC,0.162
6,GGCTAAGA,-0.0826
7,CGCTACCG,0.141
8,TGCCGTAA,-0.187
9,TACGGAGA,0.178
10,CATGTTTA,-0.0824
11,AACGGAAT,0.468
12,AATCGGAT,0.317
13,AATGGAGG,0.0106
14,ATTCCCGG,0.393
15,ACCCCGGA,0.352
16,CGCGGGCA,0.397
17,CAGCGGAG,0.274
18,CAGCACAC,-0.275
19,CGTTTGCA,0.0843
20,AGTGCCTC,-0.229
21,CCCGGAAA,0.449
22,CGGGAAGC,0.282
23,GAGGAACC,0.0227
24,CCGGGATA,0.388
25,ACATTCCC,0.154

row,Sequence,PBM E-score
1,CACTGGTC,-0.078
2,AGGAAACG,-0.0809
3,CGGAACCA,0.483
4,GCCTCTTA,-0.109
5,CGGAATGA,0.435
6,CCCGGCCG,0.357
7,AATCCGGT,0.294
8,GGAAGCCA,0.0692
9,AGAAGCAC,-0.185
10,AAAAGCAC,-0.291
11,TAATGCAA,-0.241
12,CTCGGGAA,0.301
13,CCTCGGAA,0.442
14,CGCTCGGA,0.359
15,GCCGGGAA,0.304
16,AGAGCGGA,0.229
17,ACACTCCG,0.204
18,TCCGCGCA,0.397
19,GAAAAGGA,0.0166
20,CGCTATCA,0.0421
21,CTGAGTGA,0.179
22,ACGGAATC,0.465
